Hits are enriched below; roughly 3.3% of the tested compounds scored in any of these assays.
UBC9 SUMO inh – inhibitors of human SUMOylation (UBC9) | P63279 | HTRF SUMOylation assay, SAE1/SAE2 + UBC9, in vitro | inhibition, % at 35 µM | 290,000 tested, 0.36% active; in the data active = inhibition above about 50%, passing the limit was not always enough
sPLA2-III inh – Inhibits HGIII-sPLA2 liposome hydrolysis, primary screen; inhibition, % at 12.2 µM; 370,000 tested, 0.56% active; QFRET BODIPY PC-A2 liposome hydrolysis, fluorescence;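 active = inhibition above mean plus 3 SD of compounds lying within the high and low control bounds, cut at about 19% in these data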;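 note: 0% = median of test compound wells and 100% = no enzyme DMSO wells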
Target sequence (Q9NZ20 whole entry, looked up): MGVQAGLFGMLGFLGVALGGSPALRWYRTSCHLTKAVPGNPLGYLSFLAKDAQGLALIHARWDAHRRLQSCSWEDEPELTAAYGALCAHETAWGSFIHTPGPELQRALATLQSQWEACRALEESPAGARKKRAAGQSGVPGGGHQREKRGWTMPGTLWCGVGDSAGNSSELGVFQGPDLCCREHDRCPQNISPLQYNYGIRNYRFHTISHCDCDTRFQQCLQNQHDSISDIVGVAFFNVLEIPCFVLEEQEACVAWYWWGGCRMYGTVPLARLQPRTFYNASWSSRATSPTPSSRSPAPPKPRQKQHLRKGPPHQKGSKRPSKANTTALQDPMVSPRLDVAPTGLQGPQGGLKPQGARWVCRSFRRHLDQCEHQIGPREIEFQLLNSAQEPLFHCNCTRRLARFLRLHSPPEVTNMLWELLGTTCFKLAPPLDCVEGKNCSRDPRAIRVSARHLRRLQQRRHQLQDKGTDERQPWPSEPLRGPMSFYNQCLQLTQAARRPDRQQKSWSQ
NR3A LBD binder – NR3A (human) ligand-binding domain modulation; NR3A LBD differential scanning fluorimetry, Tm shift; 0% = protein alone, 100% = glycine-bound protein; Tm shift relative to glycine control, % at 25 µM; 340,000 tested, 2.5% active; AID 1259313;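 active = melting temperature shift of at least 10% of the positive control shift, at one fixed dose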
UBC13 polyUb – blocks human UBC13 polyubiquitin chain formation | AID 485273 | 330,000 tested, 0.47% active | TR-FRET | inhibition, % at 20 µM | P61088; in the data active = inhibition above about 45%, passing the limit was not always enough
Active calls of the source: *; · = no result given.

SMILES	UBC9 SUMO inh	sPLA2-III inh	NR3A LBD binder	UBC13 polyUb
O=C(Nc1ccc(-c2nc3c(ccc4ccccc43)o2)cc1)c1ccco1	17	-9	35*	22
CCCOC(=O)c1ccc(-n2nnnc2SCC(=O)N2CCCCC2)cc1	6	-6	0	1
COc1ccc(-n2sc3ccc(F)cc3c2=O)cc1	·	2	28*	-16
Cc1ccc(-c2nc(SCC(=O)Nc3cc(S(=O)(=O)N4CCCCC4)ccc3Cl)n[nH]2)cc1	-12	-43	12*	-2
COc1ccc2nc(NC(=O)c3ccccc3O)sc2c1	12	-7	10	6
Cc1cccc(-n2[nH]c(C)c(C=Nc3ccc4[nH]c(=O)[nH]c4c3)c2=O)c1	13	-3	32*	-1
O=C(O)c1ccc2c(c1)C(=O)/C(=C/c1ccccc1)C2=O	39	-5	26*	-34
COc1ccccc1/C=C/C=N/n1c(C2CCCCC2)n[nH]c1=S	-12	11	13*	-19
Cc1ccc(OCC(=O)Nc2cc(NC(=O)COc3ccc(C)cc3)cc(C(=O)O)c2)cc1	10	7	1	-20
O=S1(=O)C=CCN1Cc1cn(Cc2ccc(C(F)(F)F)cc2)nn1	·	6	·	·
CN(C)CCN(Cc1ccco1)S(=O)(=O)c1ccc(-c2ccc(=O)[nH]n2)s1	11	6	14*	-12
C[N+]1=C(N)N[C@@]2(C=C3CCCCC3n3c(=O)n(-c4ccccc4)c(=O)n32)C1 (some centres not stated)	·	5	·	·
O=C1N2CCc3ccccc3C2CS(=O)(=O)N1Cc1ccc(F)cc1 (configuration not stated)	·	-7	·	·
Cc1nc(-c2ccc(C(=O)Nc3cccc(Br)c3)cc2)cs1	9	-6	32*	7
NS(=O)(=O)c1ccc(NC(=O)Nc2cccc(Cl)c2)cc1	-1	-28	33*	12
COC(=O)[C@]12C[C@H](CC(=O)NCCC(C)C)C(=O)N(Cc3ccccc3)C1=C[C@H](COCc1ccccc1)O[C@@H]2C	·	-8	·	·
CCCCn1c(NC(C)=O)c(C#N)c2nc3ccccc3nc21	102*	-6	2	-1
Cc1ccc(NC(=O)N/C=C/c2ccc(Cl)cc2)cc1	0	-1	16*	-8
Cc1cccc(S(=O)(=O)Nc2nc3ccccc3nc2Nc2ccc3c(c2)OCO3)c1	24	-3	21*	-18
NS(=O)(=O)c1ccc(NC(=O)c2ccc(-c3ccccc3)cc2)cc1	·	-3	2	·
Cc1c(C(=O)N/N=C/c2c(O)ccc3ccccc23)nnn1-c1nonc1N	9	7	4	-4
O=C(NCc1ccccc1)C1(C(=O)C2CC2)CC(c2ccccc2C(F)(F)F)=NO1 (configuration not stated)	·	2	·	·
CCCC(=O)NC(NC(=S)Nc1ccc(N=Nc2ccccc2)cc1)C(Cl)(Cl)Cl (configuration not stated)	16	3	22*	-15
COc1ccc(Cn2ccc3ccc(-c4ccc5ccn(C(=O)c6ccccc6)c5c4)cc32)cc1	·	-3	·	·
C=CC(=O)Nc1ccc(CN2C(=O)N(c3c(Cl)c(OC)cc(OC)c3Cl)Cc3cnc(NCCCCN(CC)CC)nc32)cc1	·	·	0	63*
SMILES	UBC9 SUMO inh	sPLA2-III inh	NR3A LBD binder	UBC13 polyUb
CCNC(=O)c1ccccc1NC(=O)c1cccc(S(=O)(=O)N2CCOCC2)c1	18	-1	-1	-16
COc1cc(NC(=O)COC(=O)Cc2ccc(-c3ccccc3)cc2)cc(OC)c1	-47	-44	36*	-8
O=C(COc1c(Cl)cc(Cl)cc1Cl)N/N=C/c1ccc[nH]1	·	-8	·	·
COc1ccc(-c2cn3ccccc3n2)cc1	22	4	26*	12
COc1ccc(NC(=O)c2cc(-c3cc(C)cc(C)c3O)n[nH]2)cc1Cl	-17	1	36*	-18
CCOc1ccc(-c2cc(C(=O)Nc3ccc4c(c3)OCCO4)c3ccccc3n2)cc1	-4	-3	-1	-8
COc1cccc(NC(=O)CN(C)C(=O)/C=C/c2cn(-c3ccccc3)nc2-c2ccc(C)cc2)c1	·	-30	17*	-5
CCOC(=O)N1CCc2c(sc(NC(=O)CCS(=O)(=O)c3ccccc3)c2C(N)=O)C1	9	-3	-2	5
S=C(Nc1ccc2cn[nH]c2c1)Nc1ccccc1Cl	88*	8	4	-2
Cn1c(CNc2ccc(Cl)cc2)nc2ccccc21	-13	10	12*	-11
O=C(N/N=C/c1ccc(OC(=O)c2ccccc2Cl)cc1)c1cc(O)cc(O)c1	42	-24	13*	26
Cc1ccc(CNC(=O)O[C@H]2CC[C@@]34CCCN3C(=O)CCC[C@H]4C2)o1	·	2	·	·
COC(=O)[C@]12C[C@H](CC(=O)NCCC(C)C)C(=O)N(Cc3ccco3)C1=C[C@H](COCc1ccccc1)O[C@@H]2C	·	1	·	·
C=C1c2ccccc2O[C@H](C(=O)OCC)[C@H]1OC	·	4	0	·
CN(Cc1ccccc1)C(=O)c1cccc(NC(=O)Cc2ccc(NC(=O)C3CCN(C(=O)c4ccccc4)CC3)cc2)c1	·	-23	1	·
CCOc1ccccc1NC(=O)CC1(CC(=O)N2CCOCC2)CCCC1	·	8	13*	3
O=C(COc1ncnc2ccccc12)Nc1cc([N+](=O)[O-])ccc1Cl	32	3	2	-2
C/C(=N/NS(=O)(=O)c1ccc(Cl)cc1)c1cccc(NC(=O)c2ccncc2)c1	3	4	-2	-3
C=CCNC(=O)/C(C#N)=C/c1ccccc1OCc1ccc(C(=O)OC)cc1	-7	-3	34*	4
Cc1nc(-c2cccc(NC(=O)c3cccs3)c2)cs1	8	-9	0	5
O=[N+]([O-])c1cnc2ccccc2c1Sc1ccccc1	·	6	·	·
CS(=O)(=O)N1CCc2cc(C(=O)Nc3cccc([N+](=O)[O-])c3)ccc21	-1	14	31*	1
O=C(O)c1cccc(Nc2nc(-c3cc4ccccc4oc3=O)cs2)c1	8	-5	-6	12
COc1ccc(-c2sc3cc(OC)ccc3c2-c2ccc(OCCN3CCCCC3)cc2)cc1	·	-6	·	·
O=C(OCc1cn(Cc2ccccc2)nn1)N1CCOCC1	·	8	·	·
SMILES	UBC9 SUMO inh	sPLA2-III inh	NR3A LBD binder	UBC13 polyUb
Cc1ccc(-c2nnc(SCC(=O)N/N=C/c3ccccc3C(=O)O)n2C2CCCCC2)cc1	2	-15	-1	5
COC(=O)c1cc(-c2ccc(C(C)=O)cc2)c(=O)n2c1CCC2	·	-5	·	·
O=C(CSc1ccc(-c2ccc(Cl)cc2)nn1)Nc1ccc2c(c1)OCCO2	-3	3	12*	-6
Cc1cc(NC(=O)Nc2cccc(Cl)c2)n(-c2ccccn2)n1	-29	-13	33*	9
C[C@H](CO)N1C[C@H](C)[C@@H](CN(C)C(=O)Nc2ccc3c(c2)OCO3)Oc2ccc(NC(=O)Nc3ccc(C(F)(F)F)cc3)cc2C1=O	·	-13	11*	-2
Cn1c(=O)c2c(nc(SCC(=O)NCc3ccc4c(c3)OCO4)n2Cc2ccc(F)cc2)n(C)c1=O	7	5	-5	-3
